# In the library only some 7.3% were active in any assay of this set; here they are far more common.
# ELG1 genotoxic: genotoxicity induction in ELG1-luciferase HEK293T cells | HEK293T ELG1-luciferase reporter, luminescence, 16 h | Potency, µM (titrated, usually from 46 µM), for the others: top-dose activity change, positive = activation, actives largely listed as activators | 1.3% of 330,000 active | AID 504466; note: % of control where 0% means no effect; nearly all actives have a fitted effect of over 60% in size
#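 Cells (2,000/well) expressing the ELG1-luciferase fusion are dosed by pin tool and kept 16 hr at 37 °C, 5% CO2. Signal comes from ONE-Glo luciferase reagent after 30 min at room temperature.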
# NPC1 prom act: activates the NPC1 promoter. Huh7 NPC1 promoter luciferase reporter, 24 h. Potency, µM (top dose mostly 9.22 µM), inactives show at the top dose activation, most hits filed as activators. 2.4% of 320,000 active; note: % of control where 0% means no effect; nearly all actives have a fitted effect of over 60% in size
#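 In 1536-well qHTS, Huh7 cells harboring an NPC1 promoter–luciferase construct received compound for 24 h; activation was quantified by luminescence following luciferase reagent addition.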
# SMN2 splice enh: SMN2 splice variant enhancement; AID 1458; HEK293 SMN2-luciferase splicing reporter, luminescence, 30-36 h; Potency, µM (titrated, usually from 46.1 µM), inactives show at the highest dose activity change, positive = activation, actives largely listed as activators; 2.8% of 210,000 active; note: % of control where 0% means no effect; nearly all actives have a fitted effect of over 55% in size
#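 HEK293 cells carry an SMN2 […]–luciferase reporter in which exon 7 inclusion puts luciferase in frame. Cells were plated 10-12 h before compound addition, then incubated 30-36 h at 37C. ONE-Glo luminescence was read; sodium butyrate at 4.5 mM final served as control.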
# Rab9 promoter act: activators of Rab9 promoter; Huh7 Rab9 promoter-luciferase reporter, luminescence, 24 h; Potency, µM (highest dose often 9.22 µM), for inactives: top-dose activation, negative = inhibition, usual class: activators; 2.8% of 320,000 active; AID 485297; note: % of control where 0% means no effect; nearly all actives have a fitted effect of over 60% in size
#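 Stable Rab9-luc Huh7, 1500 cells/well, 2 h settle; cmpd in DMSO, 24 h, 37 °C/5% CO2; luciferase reagent 10 min RT; luminescence.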
# Luc counter: counter-screen: inhibitors of Kinase-Glo firefly luciferase. 0.28% of 200,000 active. Q27757. Kinase-Glo luciferase, ATP luminescence, 8 min. Potency, µM (doses to about 38.3 µM), for the others: top-dose activity change, negative = inhibition, actives largely listed as inhibitors. AID 1379; note: % is set by controls: 0 for no effect and ±100 for the full control effect; nearly all actives have a fitted effect of over 60% in size
#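 Light output from Kinase-Glo luciferase with luciferin and 10 uM ATP in 50 mM imidazole pH 7.2, KCl, MgCl2, Tween 20, BSA; compound pin-delivered, 8-min ambient incubation, then luminescence read.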
# FLuc counter: inhibits or activates purified firefly luciferase, miR-21 counter-screen; P08659; purified FLuc, Km substrates, luminescence inhibition; Potency, µM (titrated, usually from 57.5 µM), without a hit: at the highest dose activity change, negative = inhibition, actives largely listed as inhibitors; 6.9% of 360,000 active;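 note: plate controls were vehicle for no effect and reference inhibitor for full effect; nearly all actives have a fitted effect of over 55% in size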
# Target sequence (P08659 whole entry, looked up): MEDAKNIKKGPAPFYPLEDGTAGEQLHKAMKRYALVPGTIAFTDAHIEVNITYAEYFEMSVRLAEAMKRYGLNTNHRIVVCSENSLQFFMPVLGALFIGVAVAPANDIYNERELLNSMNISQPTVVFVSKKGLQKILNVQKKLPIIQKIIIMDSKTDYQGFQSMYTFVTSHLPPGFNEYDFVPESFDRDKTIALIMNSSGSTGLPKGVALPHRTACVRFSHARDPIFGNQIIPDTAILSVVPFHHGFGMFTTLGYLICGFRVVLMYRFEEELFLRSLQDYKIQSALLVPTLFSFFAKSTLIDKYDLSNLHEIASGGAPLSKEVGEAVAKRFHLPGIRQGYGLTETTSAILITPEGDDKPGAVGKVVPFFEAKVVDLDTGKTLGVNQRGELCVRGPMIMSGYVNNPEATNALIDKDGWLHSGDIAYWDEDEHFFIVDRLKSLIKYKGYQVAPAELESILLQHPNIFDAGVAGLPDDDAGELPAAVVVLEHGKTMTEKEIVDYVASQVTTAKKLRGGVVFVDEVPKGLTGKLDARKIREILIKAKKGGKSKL
#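 Purified P. pyralis luciferase (10nM final) with 10uM D-luciferin and 10uM ATP (Km levels) in 50mM Tris acetate pH 7.5, 10mM Mg acetate, 0.01% Tween-20, 0.05% BSA; qHTS 6-point titration, ~60 µM downward; luminescence read.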
# An asterisk follows results filed as active; u = inconclusive; x = not tested or not shown; [ ] = remark or other dose. Calls come from the whole dose curve; as a rule, active = well fitted curve in the direction sought with a large enough effect; inconclusive = small, poorly fitted or top-dose-only effect, or another doubt; inactive = no such curve, though single readings can be large; an effect the other way counts as inactive or inconclusive. Potency is the fitted concentration of half-maximal effect.
SMILES,ELG1 genotoxic,NPC1 prom act,SMN2 splice enh,Rab9 promoter act,Luc counter,FLuc counter
CCCOc1ccc(NC(=O)CC2C(=O)N(c3ccc(C)cc3)C(=O)N2C(C)C)cc1 (centres undefined),x,x,x,x,x,-2.4%
CCC(Sc1nc2cc3c(cc2c(=O)n1CCCCCC(=O)NCc1ccc2c(c1)OCO2)OCO3)C(=O)NCCCOC (centres undefined),x,x,x,x,x,5.1%
Cn1cnc2c(N/N=C/c3cccs3)ncnc21,u,3.55µM*,x,1.78µM*,x,8.49µM*
COCCCN1C(=O)c2ccc(C(=O)Nc3ccc(OC)cc3)cc2C1=O,8.1%,-4.8%,0.8%,16.6%,11.9%,8.49µM*
O=C1CCCCC1Sc1nnc(-c2ccc3c(c2)OCO3)o1 (centres undefined),-8.6%,0.199µM*,u,0.1µM*,-28.4%,0.601µM*
CC(C)(C)c1ccc(OC(=O)c2cccnc2)cc1,1.8%,-5.7%,11.8%,-0.7%,-2.4%,12µM*
O=C(COc1ccccc1)Nc1nnc(-c2ccccc2)o1,-0.4%,0.6%,-0.9%,2.6%,-1.5%,0.0%
CC(=O)Nc1ccc(NC(=O)C/C(C)=N/NC(N)=S)cc1,-4.6%,-4.9%,8.8%,-2.5%,2.4%,-3.4%
Oc1ccc(/C=C/c2nc(-c3ccccc3O)n(-c3ccccc3)n2)cc1,0.1%,-3.9%,-16.2%,5.2%,-6.3%,16.9µM*
O=c1c2ccccc2nnn1COc1ccc(Cl)cc1Br,u,u,u,3.16µM*,0.1%,23.9µM*
Cc1cccn2cc(COc3ccc(-c4ccccc4)cc3)nc12,u,u,x,u,u,9.53µM*
CCC(C)NC(=O)c1cc(-c2ccc(OC)cc2)on1 (centres undefined),u,2.82µM*,10µM*,3.16µM*,-5.9%,6.01µM*
C1=Nc2ccccc2CN1c1ccccc1,u,u,7.94µM*,u,-16.4%,15.1µM*
CCCCNC(=O)Nc1nc2ccc(CC)cc2s1,u,u,u,u,0.2%,6.75µM*
COc1ccccc1NC(=O)C1=C(C)Nc2c(C(=O)Nc3ccc(C)cc3)cnn2C1c1cccc(OC)c1OC (centres undefined),x,x,x,x,x,-5.7%
Cc1ccc2c(c1)c1c(c(=O)n(Cc3ccccc3)c(=O)n1Cc1ccccc1F)n2C,x,x,x,x,x,-5.9%
Cc1ccc(C(=O)COC(=O)C2CCC2)cc1,2.1%,-0.4%,x,-2.8%,x,0.379µM*
O=C(O)CN(CCN(CC(=O)O)CC(=O)O)CC(=O)O.[Mn],x,x,-14.4%[9.22 µM],x,-0.8%[7.66 µM],x
O=C(Nc1ccc(OCC(=O)N2CCOCC2)cc1)c1ccccc1Cl,u,22.4%,x,24.1%,x,1.69µM*
CCC(=O)Nc1ccc(Cl)c(NC(=O)c2cccc(OC)c2)c1,-2.2%,-1.5%,-18.2%,-6.2%,1.0%,2.4%
Cc1ccccc1CNC(=O)Cn1c(=O)c2cccn2c2cccnc21,x,x,x,x,x,-5.8%
CCn1c(SC(C)C(=O)Nc2ccc3c(c2)OCCO3)nnc1C1CC1 (centres undefined),-0.4%,0.0%,x,1.9%,x,23.9µM*
CCOc1c(Br)cc(C2CC(=O)Nc3cc4c(cc32)OCO4)cc1OC (centres undefined),x,x,10.2%,x,x,-7.3%
CC(=O)c1sc(NC(=O)c2cccnc2Cl)nc1C,6.8%,10.9%,x,21.9%,-11.7%,u
CCc1ccccc1NC(=O)CN1C(=O)c2cccnc2Oc2ccc(Cl)cc21,x,x,x,x,x,-8.1%
SMILES,ELG1 genotoxic,NPC1 prom act,SMN2 splice enh,Rab9 promoter act,Luc counter,FLuc counter
COc1ccc(-c2cc(C(=O)N3CCOCC3)c3ccccc3n2)cc1OC,-2.9%,-1.9%,x,-5.2%,x,u
C=C(CCC12O[C@H](C(=O)O)[C@@](O)(C(=O)O)[C@](C(=O)O)(O1)[C@H](OC(=O)/C=C/[C@@H](C)C[C@@H](C)CC)[C@H]2O)[C@@H](OC(C)=O)[C@H](C)Cc1ccccc1,x,x,x,x,2.3%[39.9 µM],x
Cc1ccc(C(=O)COC(=O)c2cnccn2)cc1[N+](=O)[O-],1.1%,2.2%,6.8%,-4.2%,1.8%,5.9%
CC(=O)c1cc2c(cc1NC(=O)c1ccc(Cl)cc1)OCCO2,17.9%,-1.3%,x,-2.4%,x,-3.8%
O=C(Nc1cccc(NC(=O)c2cccs2)c1)c1ccc2c(c1)OCO2,-2.3%,9.7%,28.2%,7.4%,1.0%,15.1µM*
COc1ccc(C(=O)OCC(=O)c2ccc(CNC(C)=O)s2)cc1,0.7%,9.5%,x,22.8%,x,10.7µM*
COCc1ccc(C(=O)N(C)CC2CCCN(CCc3ccc(OC)cc3)C2)o1 (centres undefined),u,u,x,u,x,16.9µM*
CC(C)C(=O)Nc1ccc(NC(=O)c2ccc3c(c2)OCO3)cc1,u,5.1%,x,9.2%,x,-5.4%
Oc1c(CNc2ccccc2)cc(COCc2ccccc2)c2cccnc12,-0.9%,-13.8%,x,-15.5%,x,0.4%
Clc1ccc(N/N=C/c2cccnc2)cc1,17.0%,28.1%,u,26.3%,-0.2%,16.9µM*
CCCc1nc(Nc2nc3ccccc3o2)nc(C)c1C(=O)OCC,u,u,u,1.78µM*,-8.2%,2.69µM*
COCCn1c(-c2ccccc2)nc2oc3ccccc3c(=O)c2c1=O,-0.9%,-3.7%,-1.9%,4.2%,-0.4%,3.3%
CCC(Sc1nc(-c2ccccc2F)nc2c1Cc1c(CO)cnc(C)c1O2)C(=O)Nc1cc(C)ccc1C (centres undefined),x,x,x,x,x,0.0%
